20 compounds from PubChem BioAssay AID1347076 (National Center for Advancing Translational Sciences (NCATS), 2019) can be followed below.

Screen size: about 400,000 compounds; about 13,000 (3.2%) were called active. About 18% were inconclusive and are not listed. The call rests on the fitted dose curve; in most records, active means well fitted cell-killing curve with a large enough effect; inconclusive means small, poorly fitted or top-dose-only effect, or effect the other way; inactive means flat fitted curve, though single readings scatter. What follows is part of a selection rich in actives, with near analogues and random picks from the rest.
On the % scale 0 is the no-effect control and ±100 the full control effect; potency means the concentration at half of the fitted maximal effect.

The experiment can be described thus: qHTS assay for MDR1-selective chemotherapeutics: Primary screen using the drug-selected MDR subline cells KB-V1. Further: nearly all actives have a fitted effect of over 60% in size. Conditions: KB-V1 MDR cells viability, CellTiter-Glo, 72 h; series mostly up to 46.1 µM; activity change, negative = cytotoxicity: at the top concentration. The essentials: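 Compound-treated KB-V1 multidrug-resistant cells, 72 h, 37 degrees C; viability by CellTiter-Glo. Fitted qHTS curves give the values.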
(qHTS replaces the single test concentration by a dilution series.)
As to `O=C1C2CCN(CC2)C1(CO)CO`, the “activity change, negative = cytotoxicity” value is 15.5% (inactive). Turning to `CCOC(=O)c1c(-c2ccccc2)oc2ccc(OC(=O)N(C)C)cc12`, the Potency is 16.4 µM (active). Consider `CN(C)C(=O)Oc1ccc2c(c1)O/C(=C\c1ccccc1)C2=O`, for which the “activity change, negative = cytotoxicity” value was 27.1% (inactive). Consider `Oc1ccc2c3c1OC1[C@H](O)CC[C@@]4(O)[C@@H](C2)N(CC2CC2)CC[C@]314` (stereo not given in full), for which the Potency result was “inactive”. In the case of `CCc1ccc(OCC(=O)N2CCN(CC(=O)Nc3ccccc3Cl)CC2)cc1`, the “activity change, negative = cytotoxicity” value is 1.08% (inactive).

Consider `CC(=O)NCC1=C(c2ccc3ccccc3c2)C[C@@H]2CC[C@H]1N2Cc1ccco1`, for which the “activity change, negative = cytotoxicity” value was -2.27% (inactive). The same measure, in the same setting: in the case of `C[C@]12CCC3C(CC[C@H]4C[C@@H](O)CC[C@]34C)C1C[C@@H](O)[C@H]2O` (stereo not given in full) it was 16% (inactive).

For `C[C@]12CC[C@H](O)C[C@H]1CC[C@@H]1C2CC[C@]2(C)[C@@H](C3=CC(=O)OC3)[C@@H](O)C[C@]12O` (stereo not given in full), the Potency is 6.51 µM (active).

As for `Cc1cc(-c2ccc(N)c(C)c2)ccc1N`, the “activity change, negative = cytotoxicity” value was -4.88% (inactive).

`CC(C)(C)c1ccc(OC(=O)N2CCCCC2)cc1`: the “activity change, negative = cytotoxicity” value is 17.3% (inactive). `CC1([N+](=O)[O-])COP(=O)(Nc2ccc(F)cc2)OC1` (stereo not given): the “activity change, negative = cytotoxicity” value is -1.71% (inactive). Still for that read-out and setting: in the case of `Cc1cccc(NC(=O)OC2CN3CCC2CC3)c1` (stereo not given) it was -1.06% (inactive); in that of `COC1=C[C@@H]2[C@@H]3Cc4ccc(OC)c(O)c4[C@]2(CCN3C)CC1=O`, -0.303% (inactive). Regarding `N#Cc1ccc(Cn2cc(C(=O)c3ccco3)c3ccccc32)cc1`, the Potency is 18.4 µM (active). For the compound `NC(=O)Cn1cc(C(=O)c2ccccc2F)c2ccccc21`, the “activity change, negative = cytotoxicity” value was 0% (inactive). The same measure, in the same setting: in the case of `CC(C)Nc1nc(Cl)nc(NC(C)C)n1` it was 0% (inactive). On the same count and under the same terms, the same measure for `O=C(NCC1=C(c2ccc3ccccc3c2)C[C@@H]2CC[C@H]1N2Cc1ccco1)c1cccs1`: -8.15% (inactive).

In the case of `O=C1NC(=O)C(CCc2ccccn2)(Cc2cccc(Cl)c2Cl)C(=O)N1c1ccc(Br)cc1` (stereo not given), the Potency is 7.31 µM (active). Turning to `Cc1ccc(N2C(=O)NC(=O)C(CCc3ccncc3)(Cc3cccc(Cl)c3Cl)C2=O)cc1` (stereo not given), the “activity change, negative = cytotoxicity” value is 0% (inactive). Still for that read-out and setting: in the case of `C[C@H]1CN([C@@H](C)CO)C(=O)CCCn2nncc2CO[C@H]1CN(C)C(=O)Oc1ccccc1` it was 90.2% (inactive).
